Assay results as given in PubChem BioAssay (EPA / NIEHS).
Calls of active or inactive are those of the source. Rule for the calls: active = hit-call score of the fitted dose curve at least 0.9, where 1 is the maximum; inactive = score below 0.9.

How the values were obtained:
[1] = BSK_BT_PBMCCytotoxicity: PBMC Cytotoxicity Assessment in the BioMAP Diversity Plus: BT Assay (AID 2284225); details: primary human B cells with PBMC;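 note: PBMC viability measured by Alamar Blue dye reduction fluorescence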
Procedure, shortened: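 75,000 cells/well; cpd 1 h → SEB + TSST-1 (20 ng/mL final each) → 90 h → Alamar Blue 6 h → fluor. 546/580 nm. DMSO = neg. control/baseline.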

[2] = read-out: Secreted IgG (sIgG), gene 3500; assay: BSK_BT_sIgG: BioMAP Diversity Plus: BT Assay for Secreted IgG (sIgG) Biomarker Activity (AID 2284226); details: primary human B cells with PBMC
Procedure, shortened: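 Secreted IgG from a human primary B cell–PBMC co-culture was measured by ELISA 24 hours after dosing, with DMSO defining baseline activity.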

[3] = BSK_BT_Bcell_Proliferation: Viability Assessment in the BioMAP Diversity Plus: BT Assay for B cell Proliferation (AID 2284227); details: primary human B cells with PBMC
Procedure, shortened: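 Using a human primary B cell–PBMC co-culture, the assay measures total protein by sulforhodamine B absorbance as a gauge of proliferation after 72 h. Analysis followed the positive fitting direction with DMSO as baseline.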

[4] = read-out: Interleukin 6 (IL6), IL6 (gene 3569); assay: BSK_BT_xIL6: BioMAP Diversity Plus: BT Assay for Interleukin 6 (IL6) Biomarker Activity (AID 2284228); details: primary human B cells with PBMC
Procedure, shortened: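 IL-6 secretion measured (Luminex xMAP) in human primary B cell + PBMC co-culture at 24 h of chemical exposure; DMSO served as negative control and activity baseline, with curves fitted for increase.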

[5] = read-out: Interleukin 17A (IL17A), IL17A (gene 3605); assay: BSK_BT_xIL17A: BioMAP Diversity Plus: BT Assay for Interleukin 17A (IL17A) Biomarker Activity (AID 2284229); details: primary human B cells with PBMC
Procedure, shortened: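 Human primary B cells plus PBMC, treated 24 h with chemicals; supernatant IL-17A quantified on Luminex xMAP beads. Gain of signal over DMSO control scored as activity.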

[6] = read-out: Tumor necrosis factor (Homo sapiens) (UniProt P01375); assay: BSK_BT_xTNFa: BioMAP Diversity Plus: BT Assay for Tumor necrosis factor alpha (TNF-alpha) Biomarker Activity (AID 2284230); details: primary human B cells with PBMC
Procedure, shortened: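 Endpoint derived in the positive direction versus DMSO vehicle. Cells: B cells together with PBMC, exposed 24 h before TNF-alpha in the medium was read on the Luminex xMAP platform.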

[7] = read-out: Vascular cell adhesion molecule 1 (VCAM1), VCAM1 (gene 7412); assay: BSK_MyoF_VCAM1: BioMAP Diversity Plus: MyoF Assay for Vascular cell adhesion molecule 1 (VCAM1) Biomarker Activity (AID 2284231); details: primary human lung fibroblasts
Procedure, shortened: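 VCAM-1 levels, lung fibroblasts, ELISA, 24 h exposure, increase scored relative to DMSO.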

[8] = read-out: Collagen I, COL1A1 (gene 1277); assay: BSK_MyoF_CollagenI: BioMAP Diversity Plus: MyoF Assay for Collagen I Biomarker Activity (AID 2284238); details: primary human lung fibroblasts
Procedure, shortened: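 Measured by ELISA: Collagen I from human lung fibroblasts 24 h after compound addition, analysed for signal gain with DMSO as baseline; overt toxicity read from SRB staining of parallel cultures at the same time.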

[9] = read-out: Collagen III, COL3A1 (gene 1281); assay: BSK_MyoF_CollagenIII: BioMAP Diversity Plus: MyoF Assay for Collagen III Biomarker Activity (AID 2284239); details: primary human lung fibroblasts
Procedure, shortened: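 Multiplexed cell assay in lung fibroblasts, harvested at 24 h post-dose. Collagen III detected by ELISA, with positive-direction fitting relative to DMSO vehicle.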

[10] = read-out: Interleukin 17F (IL17F), IL17F (gene 112744); assay: BSK_BT_xIL17F: BioMAP Diversity Plus: BT Assay for Interleukin 17F (IL17F) Biomarker Activity (AID 2284243); details: primary human B cells with PBMC
Procedure, shortened: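 Luminex readout of IL-17F secretion, 24 h; cells: human B cells with PBMC; positive-direction analysis, DMSO control.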

[11] = read-out: Actin alpha 1 (ACTA1), ACTA1 (gene 58); assay: BSK_MyoF_ACTA1: BioMAP Diversity Plus: MyoF Assay for Actin alpha 1 (ACTA1) Biomarker Activity (AID 2284244); details: primary human lung fibroblasts
Procedure, shortened: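 Measured by ELISA: alpha-smooth muscle actin in human primary lung fibroblasts 24 h after dosing, with DMSO as baseline and upward signal change as the fitted direction.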

Measured: AC50

Sequence of Tumor necrosis factor (Homo sapiens) (P01375 whole entry, looked up): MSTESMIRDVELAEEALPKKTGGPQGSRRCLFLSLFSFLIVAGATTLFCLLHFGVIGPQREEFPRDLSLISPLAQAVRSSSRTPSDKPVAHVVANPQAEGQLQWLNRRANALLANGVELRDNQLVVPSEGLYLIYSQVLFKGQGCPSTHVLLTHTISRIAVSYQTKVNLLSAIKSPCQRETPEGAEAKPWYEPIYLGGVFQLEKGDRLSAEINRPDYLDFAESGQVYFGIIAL

CC(C)=CC1C(C(=O)OCc2cccc(Oc3ccccc3)c2)C1(C)C (centres undefined)
active: [2] 13.8 µM | [3] 31.4 µM | [4] 11.2 µM | [6] 20 µM | [10] 20 µM
inactive: all other assays above

Cc1cc(Cl)ccc1N
inactive: all assays above

CCOP(=S)(OCC)OP(=S)(OCC)OCC
inactive: all assays above

CC(C)(COCC1CO1)COCC1CO1 (centres undefined)
active: [2] 16 µM | [3] 20 µM | [10] 24.5 µM
inactive: all other assays above

Cc1ccc(OP(=O)(Oc2ccc(C)cc2C)Oc2ccc(C)cc2C)c(C)c1
active: [1] 5.32 µM | [2] 15.4 µM | [3] 20 µM | [4] 11.7 µM | [5] 20 µM | [6] 20 µM | [9] 20 µM | [10] 24.9 µM
inactive: [7] | [8] | [11]

OC(Cc1ccccc1Cl)(Cn1cncn1)C1(Cl)CC1 (centres undefined)
active: [2] 20 µM
inactive: all other assays above

c1ccc(-c2cccc(-c3ccccc3)c2)cc1
inactive: [4] | [5] | [6]
active: [1] 32.8 µM | [2] 15.7 µM | [3] 33.3 µM | [7] 29.1 µM | [8] 26.4 µM | [9] 32.9 µM | [10] 22.6 µM | [11] 20 µM

Nc1c(Oc2ccccc2)cc(O)c2c1C(=O)c1ccccc1C2=O
inactive: all assays above

Cc1ccc2nc3sc(=O)sc3nc2c1
active: [2] 5 µM | [3] 5 µM | [7] 7.88 µM
inactive: all other assays above

CCOC(=O)CC(=O)CCl
active: [1] 19 µM | [2] 4.86 µM | [3] 16.9 µM | [4] 11.8 µM | [5] 10.5 µM | [6] 23.4 µM | [10] 12.4 µM
inactive: [7] | [8] | [9] | [11]

O=[N+]([O-])c1ccc(Nc2ccccc2)cc1
active: [2] 12.9 µM
inactive: all other assays above

C[C@]12CC[C@@H](O)C[C@@H]1CC[C@@H]1[C@@H]2CC[C@]2(C)C(=O)CC[C@@H]12
active: [2] 20 µM
inactive: all other assays above

O=S(=O)(C(Cl)(Cl)Cl)C(Cl)(Cl)Cl
active: [1] 3.65 µM | [2] 2.2 µM | [3] 2.48 µM | [4] 3.85 µM | [5] 3.08 µM | [6] 4.36 µM | [7] 3.12 µM | [8] 3.07 µM | [9] 4.1 µM | [10] 3.03 µM | [11] 2.64 µM

CCOP(=S)(OCC)SCS(=O)(=O)C(C)(C)C
inactive: all assays above
